The test system of the experiment is KDR.
As to `COc1cc2nccc(Nc3ccc(OCc4ccc(NC(C)=O)cc4)cc3)c2cc1OC` [GW440135], the Kinases covered entry is “KDR”.

For the compound `Cl.O=C(Nc1ccc(Oc2ccc3[nH]c(NC(=O)c4ccco4)nc3c2)cc1)Nc1cc(C(F)(F)F)ccc1F` [GW683134A], the Kinases covered result is reported as “KDR”.

With `Cl.O=C(Nc1ccc(Oc2ccc3[nH]c(NC(=O)c4ccccc4)nc3c2)cc1)Nc1cc(C(F)(F)F)ccc1F` [GW709042A], the Kinases covered result is reported as “KDR”.

Consider `COC(=O)Nc1nc2ccc(Oc3ccc(NC(=O)Nc4cc(C(F)(F)F)ccc4F)cc3)cc2s1.Cl` [GW693917A], for which the Kinases covered result is on record as “KDR”.

Take `Nc1ncnc2occ(-c3ccc(NC(=O)Nc4cc(C(F)(F)F)ccc4F)cc3)c12` [GW770249X]: the Kinases covered result was “KDR”.

As to `CN1CCN(C(=O)c2ccc(NC(=O)Nc3ccc(N(C)c4ccnc(Nc5ccc(CS(C)(=O)=O)cc5)n4)cc3)cc2)CC1.Cl` [GW830263A], the Kinases covered entry is given as “KDR”.

Take `Cn1ccc2ncnc(Oc3ccc(NC(=O)Nc4ccccc4)cc3)c21` [TPKI-69]: the Kinases covered entry is given as “KDR”.
